Screen size: about 310,000 compounds; about 18,000 (5.8%) were called active. Another 22% or so got no clear call; they are omitted. For the sample, actives were picked, then their nearest neighbours and some compounds at random. Values without a mark were called inactive. The call rests on the fitted dose curve; in most records, active means well fitted inhibition curve with a large enough effect; inconclusive means small, poorly fitted or top-dose-only effect, or another doubt; inactive means no such curve, though single readings can be large or run the other way.
Test: Primary qHTS for delayed death inhibitors of the malarial parasite plastid, 48 hour incubation
Conditions: P. falciparum luciferase growth in erythrocytes; series mostly up to 28.7 µM; activity change, negative = inhibition: at the top concentration
Procedure, shortened: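 Luminescence readout; reporter = integrated firefly luciferase in P. falciparum. RBC culture at 2% hematocrit, 0.1% parasitemia final, 37 C/5% CO2; decreased signal taken as growth inhibition.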
On the % scale 0 is the no-effect control and ±100 the full control effect; potency means the concentration at half of the fitted maximal effect.

| SMILES | activity change, negative = inhibition | Potency |
| --- | --- | --- |
| Cc1nn(C)c(Cl)c1CN1CCC(Oc2ccc(C(=O)N3CCCC3)cc2)CC1 | -15.3% | – |
| O=C(N/N=C/c1ccc(OC(=O)c2ccccc2Cl)cc1)c1ccc(O)cc1 | 21.7% | – |
| Cc1[nH]c2ccccc2c1C(=O)C(C)Sc1nnc(C2CC2)o1 (stereo not given) | – | 3.7 µM (active) |
| O=C(C(c1ccccc1)c1ccccc1)N1CCN(CC(O)COc2ccccc2)CC1 (stereo not given) | – | 10.4 µM (active) |
| COc1ccccc1N(C)S(=O)(=O)c1ccc(C(=O)NC2CCCCCC2)cc1 | 0% | – |
| CCC(=O)Nc1ccc(-c2ccc(N3CCCCC3)nn2)cc1 | -19.4% | – |
| Cc1cc(C)c(C#N)c(SCC(=O)N(CC(C)C)C2CCS(=O)(=O)C2)n1 (stereo not given) | -10.3% | – |
| CN(CCO)Cc1csc2ccc(Br)cc12 | 25.9% | – |
| O=C(NCCNc1ccccc1[N+](=O)[O-])c1ccccc1F | 192% | – |
| CN(c1ccccc1)S(=O)(=O)c1cccc(NC(=O)Cc2c(F)cccc2Cl)c1 | -25.5% | – |
| CC(C)CCn1c(=O)c2c(nc3n2CCCN3Cc2ccccc2)n(C)c1=O | – | 9.28 µM (active) |
| CCOC(=O)c1c(C)oc2ccc(OCC(=O)N(CC)CC)cc12 | -5.17% | – |
| O=C(COC(=O)c1ccccc1Cl)NC1CCCCCCC1 | 16.5% | – |
| Cc1ccc(NC(=S)Nc2ccc(F)cc2)cc1 | 6.95% | – |
| O=C(NC(Cc1ccc(O)cc1)C(=O)O)/C(=C/c1ccccc1)NC(=O)c1ccccc1 (stereo not given) | 78.7% | – |
| COc1ccc(C2CC(c3cccs3)=NN2C(=O)CSc2nnc(N)s2)cc1OC (stereo not given) | -32.9% | – |
| Cc1ccc2occ(/C=N/NC(=O)c3ccccc3C)c(=O)c2c1 | 33.4% | – |
| CSc1ccccc1-c1nnc(-c2ccc(Cl)cc2)o1 | 57.1% | – |
| CC(C)=N/N=C1/NC(=O)C(Cc2ccccc2)S1 (stereo not given) | -27.8% | – |
| COc1ccc(C2C(C(C)=O)=C(O)C(=O)N2Cc2cccnc2)cc1 (stereo not given) | 9.53% | – |
| CCc1ccccc1NC(=O)NCCN1CCCCC1 | -1.62% | – |
| COc1ccccc1C(=O)NC(=O)COC(=O)C1CC1 | -1.65% | – |
| Cc1ccc(OCCC(=O)OCC(=O)N2c3ccccc3NC(=O)C2(C)C)cc1 | -0.565% | – |
| CCc1noc(C)c1C(=O)Oc1ccc(N(C)S(=O)(=O)c2ccc(C)c(C)c2)cc1 | 5.45% | – |
| CC(C)(C)c1nc(NCC2CCCO2)c2nnn(Cc3ccccc3)c2n1 (stereo not given) | -0.298% | – |

| SMILES | activity change, negative = inhibition | Potency |
| --- | --- | --- |
| Cc1c(CCC(=O)N[C@@H](CC(C)C)C(=O)O)c(=O)oc2c(C)c3oc4c(c3cc12)CCCC4 | – | 2.33 µM (active) |
| Cc1[nH]n(C)c(=O)c1C(=O)c1c(-c2c(Cl)cccc2Cl)noc1C | -1.52% | – |
| Cn1nc(C(F)(F)F)c(C(=O)Nc2cccc(C(F)(F)F)c2)c1SCc1ccc(Cl)cc1 | – | 1.85 µM (active) |
| COc1ccc(S(=O)(=O)N2CCCCC2)cc1NC(=O)c1cc([N+](=O)[O-])ccc1N1CCOCC1 | – | 9.28 µM (active) |
| CC(C)c1ccc(-c2noc(C3CCCN(S(C)(=O)=O)C3)n2)cc1 (stereo not given) | 37.3% | – |
| O=C1/C(=C/c2ccc(F)cc2)SC(=S)N1CCCC(=O)N1CCCCC1CCO (stereo not given) | – | 11.7 µM (active) |
| O=C(NCCN1CCOCC1)c1ccc2c(c1)ncn2C1CCCC1 | 33.8% | – |
| COC(=O)c1ccc(-c2c(-c3ccccc3)ncc3cc(OC)c(OC)cc23)cc1 | -4.69% | – |
| CN(C(=O)COC(=O)c1cc(-c2ccco2)nc2ccccc12)C1CCS(=O)(=O)C1 (stereo not given) | -11.3% | – |
| CC(NS(=O)(=O)c1ccc(OCC(=O)N2CCCC2)cc1)c1ccccc1 (stereo not given) | -8.96% | – |
| COc1ccc2c(c1)C(SCC(=O)NCc1ccccc1)CC(C)(C)O2 (stereo not given) | -9.16% | – |
| Cc1nc2sccn2c(=O)c1S(=O)(=O)NCCc1ccccc1 | -2.59% | – |
| COc1ccc(NC(=O)CN2C(=O)COc3ccc(S(=O)(=O)N4CCOCC4)cc32)c(OC)c1 | 0% | – |
| COc1cccc(NC(=O)[C@H](Cc2c[nH]c3ccccc23)NC(=O)[C@@H]2Cc3ccccc3CN2)c1 | – | 9.28 µM (active) |
| COc1ccc(CCN(C)C(=O)C23CC4CC(CC(Cl)(C4)C2)C3)cc1OC | -2.28% | – |
| Cc1cccc(N(Cc2ccccc2)C(=O)c2cc(S(=O)(=O)N3CCOCC3)ccc2F)c1 | – | 11.7 µM (active) |
| C=CCCN(Cc1ccccc1)S(=O)(=O)c1ccccc1Br | 1.07% | – |
| Nc1ccccc1SC(C[N+](=O)[O-])c1ccccc1 (stereo not given) | – | 4.15 µM (active) |
| COc1ccc(CNC(=O)CN(C(=O)c2csnn2)c2cnc3ccccc3c2)cc1 | 13.2% | – |
| O=C(COc1ccc(Cl)cc1)Nc1ccc2oc(=O)ccc2c1 | -2.67% | – |
| CC#CC[N+](C)(C)CCCCCC | – | 10.4 µM (active) |
| Cc1cc(Oc2ccc(Cl)cc2)nc(SCC(=O)c2ccccc2)n1 | 11.4% | – |
| Cc1ccsc1C(=O)N[C@@H](C)c1nnc2ccccn12 | -4.35% | – |
| NC(=O)c1ccc(Nc2ccc3nonc3c2[N+](=O)[O-])cc1 | 27.2% | – |
| CCOc1ccc(NC(=S)N2CCC(NC(=O)c3ccccc3)CC2)cc1 | 25.8% | – |

| SMILES | activity change, negative = inhibition | Potency |
| --- | --- | --- |
| Cc1noc(C)c1COC(=O)c1cc2ccccc2cc1O | 22.6% | – |
| COc1nc(N=C(N)N)nc2c(C)cccc12 | – | 1.65 µM (active) |
| Cc1ccc(OCC(=O)NC(C)c2ccccc2)cc1C (stereo not given) | -4.35% | – |
| CCN(C(=O)CSc1nnc(-c2ccncc2)o1)c1ccccc1 | -1.9% | – |
| COc1ccc(CCNS(=O)(=O)c2cc3c(cc2C)NC(=O)CO3)cc1OC | 0.0646% | – |
| O=C(NC1C2CC3CC(C2)CC1C3)c1ccc(N2CCNCC2)c([N+](=O)[O-])c1 (stereo not given) | -9.91% | – |
| C/C(=N\NC(=O)c1ccccc1F)c1ccccn1 | -28% | – |
| COc1cccc(C(=O)NNC(=O)c2cccc(F)c2)c1 | 106% | – |
| CCOc1ccc(-n2c(N)c(C(=O)NCC3CCCO3)sc2=S)cc1 (stereo not given) | 8.29% | – |
| O=C(COC(=O)CNS(=O)(=O)c1ccc(F)c(F)c1F)NC1CCCC1 | 28.8% | – |
| CCNC(=O)N1CCCC(C(=O)c2ccc(-c3ccccc3)cc2)C1 (stereo not given) | -11.1% | – |
| COc1ccc(/C=C/C(=O)c2ccc(OC)cc2O)cc1 | 34.8% | – |
| O=C(Cc1ccccc1)Nc1ccc(C(=O)Nc2ccccc2C(=O)O)cc1 | -11.1% | – |
| COc1cc(-c2noc(C3CCCN(S(=O)(=O)c4cccc(Cl)c4)C3)n2)cc(OC)c1OC (stereo not given) | – | 13.1 µM (active) |
| O=C(NCc1ccco1)c1cccn2c(=O)c3c4c(sc3nc12)CCCC4 | -1.75% | – |
| CC(OC(=O)/C=C/c1ccccc1)C(=O)Nc1ccc(C(N)=O)cc1 (stereo not given) | -13.2% | – |
| CCN(CC)c1ccc(/C=N/Nc2nc(C)cc(C)n2)c(O)c1 | – | 7.38 µM (active) |
| CC1C(=O)N2CCCc3cc(S(=O)(=O)NCc4ccc(F)cc4)cc1c32 (stereo not given) | -1.55% | – |
| Cc1cc(C)n2nc(CNS(=O)(=O)c3c(F)c(F)c(F)c(F)c3F)nc2n1 | 0% | – |
| CCOC(=O)C1=C(c2ccc(OC)cc2)C(=O)c2ccccc2C1=O | – | 2.94 µM (active) |
| COc1ccc(OC)c(C2N(c3ccccn3)C(=O)C3CCCN32)c1 (stereo not given) | 9.65% | – |
| Cc1ccc(C)c(S(=O)(=O)N2CCN(C(=O)Nc3ccccc3)CC2)c1 | -25.1% | – |
| COc1cccc(NC(=O)CN(C)C(=O)CSCc2nc3scc(-c4cccs4)c3c(=O)[nH]2)c1 | 2.18% | – |
| COc1ccc(CCNCc2c(-c3ccccc3)n(C)c3ccccc23)cc1 | – | 11.7 µM (active) |
| CCOc1ccc(S(=O)(=O)Nc2ccc(C(=O)NCCCN3CCCC3=O)cc2)cc1 | 9.13% | – |

| SMILES | activity change, negative = inhibition | Potency |
| --- | --- | --- |
| O=C(CCNS(=O)(=O)c1ccc(Br)cc1)NCC1CCCO1 (stereo not given) | 3.4% | – |
| COc1ccccc1CC(=O)NCCc1c[nH]c2ccccc12 | -28% | – |
| CCOc1ccc(S(=O)(=O)Nc2cccc(C(=O)NCC3(N4CCCCC4)CCCCC3)c2)cc1 | – | 14.7 µM (active) |
| CCOc1ncccc1C(=O)OCC(=O)N1c2ccccc2CC1C (stereo not given) | 7.69% | – |
| Cc1ccc(N(CC(=O)Nc2cc(C)cc(C)c2)S(=O)(=O)c2cccc3nonc23)cc1 | -5.21% | – |
| O=C1NC(=O)C(c2ccc(Cl)cc2)N1 (stereo not given) | 11.5% | – |
| CCCOc1cccc(C(=O)NCCCNC(=O)c2cccnc2)c1 | -2.92% | – |
| CN(c1ccccc1)S(=O)(=O)c1ccc2[nH]c(=O)[nH]c2c1 | 12% | – |
| CC(C)CNS(=O)(=O)c1ccc(CCC(=O)NCc2ccc(Cl)cc2)cc1 | -15.5% | – |
| Nc1nc(SCC(=O)Nc2ccc(Cl)c([N+](=O)[O-])c2)n[nH]1 | -18.9% | – |
| O=C(CN(Cc1ccccc1)C(=O)CCC(=O)Nc1ccccn1)NCCc1ccccc1 | 1.95% | – |
| COc1cccc(/C=C/C(=O)OCC(=O)N2CCCc3ccccc32)c1 | 15% | – |
| Cc1cc(Br)ccc1NC(=O)c1sc2ncn(CC(=O)N3CCN(c4ccccn4)CC3)c(=O)c2c1C | -1.69% | – |
| Cc1c(C(=O)NNC(=O)c2ccncc2)oc2ccccc12 | 2.2% | – |
| O=C(Cc1ccc(Br)cc1)NCCN1CCOCC1 | 5.97% [at 0.00184 µM] | – |
| CC(C)(C)c1ccc(Cn2nnc3c(=O)[nH]c(C4CCCN(C(=O)c5ccco5)C4)nc32)cc1 (stereo not given) | – | 0.828 µM (active) |
| COc1ccc(C(=O)NCc2ccc(C)cc2)cc1S(=O)(=O)N1CCCC1 | -27.2% | – |
| COc1ccccc1C(CNC(=O)c1cccc(S(=O)(=O)Nc2ccc(F)cc2)c1)N(C)C (stereo not given) | – | 13.1 µM (active) |
| O=C(Nc1ccc(S(=O)(=O)N2CCCC2)cc1Cl)C1=COCCO1 | -19.6% | – |
| COc1ccc(C2=NS(=O)(=O)N(C)C(C(=O)N(C)Cc3ccccc3)=C2)cc1 | 3.56% | – |
| CC(=O)c1ccc(NC(=S)N(Cc2ccccc2)C(C)C2CC2)cc1 (stereo not given) | – | 13.1 µM (active) |
| O=C(CN1C(=O)NC2(CCCCC2)C1=O)NCCc1c[nH]c2ccccc12 | -11% | – |
| COC(=O)c1cccc(N(C(=O)CNC(=O)c2cccs2)C(C(=O)NCC2CCCO2)c2ccc(OC)c(OC)c2)c1 (stereo not given) | -17.6% | – |
| COc1ccc(C(=O)CC(=O)C(=O)Nc2cc([N+](=O)[O-])ccc2OC)cc1 | -19.7% [at 0.00184 µM] | – |
| COc1ccc(/C=N/NC(=O)c2ccccc2)cc1OS(=O)(=O)c1ccccc1 | – | 9.28 µM (active) |

Reference: PubChem BioAssay AID504832 (National Center for Advancing Translational Sciences (NCATS), 2011)
